Experimental data taken from PubChem BioAssay (Tox21).
Unmarked numbers belong to inactive results. Records with an inconclusive call do not appear. A call without a number means that no potency is given here. The source made the active and inactive calls. The call rests on the fitted dose curve; in most records, active means well fitted curve in the direction sought with a large enough effect in the repeat runs; inconclusive means weak or mixed curves; inactive means no such curve, though single readings can be large; an effect the other way counts as inactive or inconclusive.

What was measured:
[1] = qHTS RealTime-Glo MT Cell Viability Assay in HEK293 cells - 40 hour (AID 1224874); settings: RealTime-Glo luminescence; max response: stronger effect = lower value; further: nearly all actives have a fitted effect of over 50% in size
Method in brief: (§1)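 HEK293 + NanoLuc + prosubstrate, 600 cells/well; 5 h, 37 C/5% CO2; compound 23 nL in DMSO by pintool; 37 C; luminescence read at 0, 8, 16, 24, 32 and 40 h time points.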

[2] = A CellTox Green Cytotoxicity Assay to monitor cytotoxicity in HEK293 cells - 24 hour (AID 1224875); settings: CellTox Green fluorescence; series mostly up to 76.8 µM; further: nearly all actives have a fitted effect of over 45% in size
Method in brief: (§2)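 Tox21 screen in HEK293: membrane-impermeant cyanine dye fluoresces on binding dead-cell DNA; compound pinned 5 h post-seeding, plates held at 37 C, signal read repeatedly through 40 h.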

[3] = A CellTox Green Cytotoxicity Assay to monitor cytotoxicity in HepG2 cells - 16 hour (AID 1224876); settings: CellTox Green fluorescence; series mostly up to 76.8 µM; further: nearly all actives have a fitted effect of over 45% in size
Method in brief: (§3)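 Measurements at 0, 8, 16, 24, 32 and 40 h of treatment captured CellTox Green fluorescence in HepG2 cells that had been co-plated with reagent and preincubated 5 h at 37 C/5% CO2.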

[4] = qHTS RealTime-Glo MT Cell Viability Assay in HepG2 cells - 32 hour (AID 1224877); settings: RealTime-Glo luminescence; series mostly up to 76.8 µM; further: nearly all actives have a fitted effect of over 55% in size
Method in brief: (§4)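 Cells + NanoLuc/prosubstrate dispensed (600 cells/well) → 5 h at 37 C/5% CO2 → compounds in DMSO transferred → 40 h incubation at 37 C, luminescence read at 0, 8, 16, 24, 32, 40 h.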

[5] = A CellTox Green Cytotoxicity Assay to monitor cytotoxicity in HepG2 cells - 24 hour (AID 1224878); settings: CellTox Green fluorescence; series mostly up to 76.8 µM; further: nearly all actives have a fitted effect of over 45% in size
Method in brief: as §3

[6] = A CellTox Green Cytotoxicity Assay to monitor cytotoxicity in HepG2 cells - 40 hour (AID 1224879); settings: CellTox Green fluorescence; series mostly up to 76.8 µM; further: nearly all actives have a fitted effect of over 40% in size
Method in brief: as §3

[7] = qHTS RealTime-Glo MT Cell Viability Assay in HEK293 cells - 0 hour (AID 1224880); settings: RealTime-Glo luminescence; series mostly up to 76.8 µM; further: top concentration of the series differs between compounds; nearly all actives have a fitted effect of over 45% in size
Method in brief: as §1

[8] = A CellTox Green Cytotoxicity Assay to monitor cytotoxicity in HEK293 cells - 32 hour (AID 1224881); settings: CellTox Green fluorescence; series mostly up to 76.8 µM; further: nearly all actives have a fitted effect of over 40% in size
Method in brief: as §2

[9] = A CellTox Green Cytotoxicity Assay to monitor cytotoxicity in HepG2 cells - 0 hour (AID 1224882); settings: CellTox Green fluorescence; series mostly up to 76.8 µM; further: nearly all actives have a fitted effect of over 35% in size
Method in brief: as §3

[10] = A CellTox Green Cytotoxicity Assay to monitor cytotoxicity in HepG2 cells - 32 hour (AID 1224883); settings: CellTox Green fluorescence; series mostly up to 76.8 µM; further: nearly all actives have a fitted effect of over 50% in size
Method in brief: as §3

[11] = A CellTox Green Cytotoxicity Assay to monitor cytotoxicity in HEK293 cells - 8 hour (AID 1224884); settings: CellTox Green fluorescence; series mostly up to 76.8 µM; further: nearly all actives have a fitted effect of over 35% in size
Method in brief: as §2

[12] = qHTS RealTime-Glo MT Cell Viability Assay in HepG2 cells - 16 hour (AID 1224885); settings: RealTime-Glo luminescence; series mostly up to 76.8 µM; further: nearly all actives have a fitted effect of over 50% in size
Method in brief: as §4

[13] = qHTS RealTime-Glo MT Cell Viability Assay in HEK293 cells - 24 hour (AID 1224886); settings: RealTime-Glo luminescence; series mostly up to 76.8 µM; further: top concentration of the series differs between compounds; nearly all actives have a fitted effect of over 50% in size
Method in brief: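 Tox21 10K qHTS, HEK293, 600 cells/well, RealTime-Glo reagent co-dispensed with cells; 5 h preincubation, compound by pintool, 37 C, luminescence at 0–40 h.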

[14] = qHTS RealTime-Glo MT Cell Viability Assay in HEK293 cells - 8 hour (AID 1224887); settings: RealTime-Glo luminescence; series mostly up to 76.8 µM
Method in brief: as §1

[15] = A CellTox Green Cytotoxicity Assay to monitor cytotoxicity in HEK293 cells - 16 hour (AID 1224888); settings: CellTox Green fluorescence; series mostly up to 76.8 µM; further: nearly all actives have a fitted effect of over 35% in size
Method in brief: as §2

[16] = qHTS RealTime-Glo MT Cell Viability Assay in HepG2 cells - 0 hour (AID 1224889); settings: RealTime-Glo luminescence; series mostly up to 76.8 µM; further: nearly all actives have a fitted effect of over 50% in size
Method in brief: as §4

[17] = A CellTox Green Cytotoxicity Assay to monitor cytotoxicity in HepG2 cells - 8 hour (AID 1224890); settings: CellTox Green fluorescence; series mostly up to 76.8 µM; further: nearly all actives have a fitted effect of over 45% in size
Method in brief: as §3

[18] = qHTS assay to identify small molecule antagonists of the estrogen receptor alpha (ER-alpha) signaling pathway using the BG1 cell line in the presence of 0.1 nM 17-beta-estradiol - cell viability counter screen (AID 1259241); settings: VM7Luc4E2 (BG1) viability, CellTiter-Fluor protease, 22 h, 0.1 nM estradiol agonist added; series mostly up to 92.4 µM; further: nearly all actives have a fitted effect of over 40% in size
Method in brief: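 Measures cytotoxicity alongside the ER-alpha antagonist readout: VM7Luc4E2 cells, charcoal-stripped serum, 0.1 nM 17beta-estradiol final, 22 hr compound incubation at 37C, CellTiter-Fluor fluorescence.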

[19] = qHTS assay to identify small molecule antagonists of the androgen receptor (AR) signaling pathway using the MDA cell line in the presence of 0.5 nM R1881 - cell viability counter screen (AID 1259242); settings: MDA-kb2 viability, CellTiter-Fluor protease fluorescence, 16 h; series mostly up to 92.4 µM; further: nearly all actives have a fitted effect of over 45% in size
Method in brief: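 Concentration-response screen of compounds for toxicity in MDA-kb2 reporter cells: 16 hr at 37C with 0.5 nM R1881, endpoint live-cell protease fluorescence measured in the reporter wells.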

[20] = target: Androgen receptor (Homo sapiens) (UniProt P10275); assay: qHTS assay to identify small molecule antagonists of the androgen receptor (AR) signaling pathway using the MDA cell line in the presence of 0.5 nM R1881 (AID 1259243); settings: MDA-kb2 MMTV-luciferase, R1881 0.5 nM, 16 h; series mostly up to 92.4 µM; further: nearly all actives have a fitted effect of over 50% in size; further: potency means the concentration at half of the fitted maximal effect
Method in brief: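 With R1881 held at 0.5 nM (final), compound effects on MMTV-luciferase expression in MDA-kb2 cells were scored by luminescence after a 16 hr, 37C incubation.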

Sequence of Androgen receptor (Homo sapiens) (P10275 whole entry, looked up): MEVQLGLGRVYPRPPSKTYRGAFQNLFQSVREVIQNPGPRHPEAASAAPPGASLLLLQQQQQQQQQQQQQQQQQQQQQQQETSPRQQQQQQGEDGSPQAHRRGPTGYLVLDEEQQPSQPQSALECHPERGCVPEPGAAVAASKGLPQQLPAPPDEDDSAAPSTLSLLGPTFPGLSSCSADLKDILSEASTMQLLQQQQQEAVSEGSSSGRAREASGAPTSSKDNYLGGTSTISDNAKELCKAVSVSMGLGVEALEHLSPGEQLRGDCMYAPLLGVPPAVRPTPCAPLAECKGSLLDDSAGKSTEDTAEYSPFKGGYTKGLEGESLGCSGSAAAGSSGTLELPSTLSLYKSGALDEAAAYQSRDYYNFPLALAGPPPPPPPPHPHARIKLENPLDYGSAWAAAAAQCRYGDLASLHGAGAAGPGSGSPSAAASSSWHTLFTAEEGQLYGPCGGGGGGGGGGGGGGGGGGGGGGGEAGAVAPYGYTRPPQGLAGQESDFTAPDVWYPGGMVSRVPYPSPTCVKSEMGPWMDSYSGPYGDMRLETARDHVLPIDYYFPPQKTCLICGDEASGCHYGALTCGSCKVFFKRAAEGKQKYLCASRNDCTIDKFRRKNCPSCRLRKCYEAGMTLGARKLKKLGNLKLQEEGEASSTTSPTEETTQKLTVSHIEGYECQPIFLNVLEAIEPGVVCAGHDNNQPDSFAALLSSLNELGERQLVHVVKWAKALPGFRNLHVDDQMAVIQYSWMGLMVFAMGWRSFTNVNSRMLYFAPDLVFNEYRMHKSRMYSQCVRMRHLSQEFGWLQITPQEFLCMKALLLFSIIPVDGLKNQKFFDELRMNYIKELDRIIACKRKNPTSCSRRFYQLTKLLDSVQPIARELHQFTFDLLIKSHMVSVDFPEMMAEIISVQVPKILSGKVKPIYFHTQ

O=C1Nc2cc(Cl)ccc2Oc2ccccc21
max response [1]: 5.17%
Potency [2]: inactive
Potency [3]: inactive
Potency [4]: inactive
Potency [5]: inactive
Potency [6]: inactive
Potency [7]: inactive
Potency [8]: inactive
Potency [9]: inactive
Potency [10]: inactive
Potency [11]: inactive
Potency [12]: inactive
Potency [13]: inactive
Potency [14]: inactive
Potency [15]: inactive
Potency [16]: inactive
Potency [17]: inactive
Potency [18]: inactive
Potency [19]: inactive
Potency [20]: 4.22 µM (active)

NC(=S)N/N=C/c1cccnc1
max response [1]: 6.57%
Potency [2]: inactive
Potency [3]: inactive
Potency [4]: inactive
Potency [5]: inactive
Potency [6]: inactive
Potency [7]: inactive
Potency [8]: inactive
Potency [9]: inactive
Potency [10]: inactive
Potency [11]: inactive
Potency [12]: inactive
Potency [13]: inactive
Potency [14]: inactive
Potency [15]: inactive
Potency [16]: inactive
Potency [17]: inactive
Potency [18]: inactive
Potency [19]: inactive
Potency [20]: inactive

OCCC1CCCCN1 (centres undefined)
max response [1]: -19.6%
Potency [2]: inactive
Potency [3]: inactive
Potency [4]: inactive
Potency [5]: inactive
Potency [6]: inactive
Potency [7]: inactive
Potency [8]: inactive
Potency [9]: inactive
Potency [10]: inactive
Potency [11]: inactive
Potency [12]: inactive
Potency [13]: inactive
Potency [14]: inactive
Potency [15]: inactive
Potency [16]: inactive
Potency [17]: inactive
Potency [18]: inactive
Potency [19]: inactive

CCCCCCCCC(CO)CCCCCC (centres undefined)
max response [1]: 1.58%
Potency [2]: inactive
Potency [3]: inactive
Potency [4]: inactive
Potency [5]: inactive
Potency [6]: inactive
Potency [7]: inactive
Potency [8]: inactive
Potency [9]: inactive
Potency [10]: inactive
Potency [11]: inactive
Potency [12]: inactive
Potency [13]: inactive
Potency [14]: inactive
Potency [15]: inactive
Potency [16]: inactive
Potency [17]: inactive
Potency [19]: inactive

CCCCCCCCN(C)C
max response [1]: 16%
Potency [2]: inactive
Potency [3]: inactive
Potency [4]: inactive
Potency [5]: inactive
Potency [6]: inactive
Potency [7]: inactive
Potency [8]: inactive
Potency [9]: inactive
Potency [10]: inactive
Potency [11]: inactive
Potency [12]: inactive
Potency [13]: inactive
Potency [14]: inactive
Potency [15]: inactive
Potency [16]: inactive
Potency [17]: inactive
Potency [19]: inactive

CCc1nn(C2CCCCC2)c2cc(C3(C#N)CCC(C(=O)O)CC3)ccc12 (centres undefined)
max response [1]: 0.457%
Potency [2]: inactive
Potency [3]: inactive
Potency [4]: inactive
Potency [5]: inactive
Potency [6]: inactive
Potency [7]: inactive
Potency [8]: inactive
Potency [9]: inactive
Potency [10]: inactive
Potency [11]: inactive
Potency [12]: inactive
Potency [13]: inactive
Potency [14]: inactive
Potency [15]: inactive
Potency [16]: inactive
Potency [17]: inactive
Potency [18]: inactive
Potency [19]: inactive

O=C(c1ccc(O)cc1)c1ccc(O)cc1
max response [1]: -22.8%
Potency [2]: inactive
Potency [3]: inactive
Potency [4]: inactive
Potency [5]: inactive
Potency [6]: inactive
Potency [7]: inactive
Potency [8]: inactive
Potency [9]: inactive
Potency [10]: inactive
Potency [11]: inactive
Potency [12]: inactive
Potency [13]: inactive
Potency [14]: inactive
Potency [15]: inactive
Potency [16]: inactive
Potency [17]: inactive
Potency [18]: inactive
Potency [19]: inactive

CCOc1cc(OCC)c(C(=O)CCC(=O)O)cc1OCC
max response [1]: 3.3%
Potency [2]: inactive
Potency [3]: inactive
Potency [4]: inactive
Potency [5]: inactive
Potency [6]: inactive
Potency [7]: inactive
Potency [8]: inactive
Potency [9]: inactive
Potency [10]: inactive
Potency [11]: inactive
Potency [12]: inactive
Potency [13]: inactive
Potency [14]: inactive
Potency [15]: inactive
Potency [16]: inactive
Potency [17]: inactive
Potency [18]: inactive
Potency [19]: inactive

O=C(O)C(c1ccc(Cl)cc1)c1ccc(Cl)cc1
max response [1]: -1.91%
Potency [2]: inactive
Potency [3]: inactive
Potency [4]: inactive
Potency [5]: inactive
Potency [6]: inactive
Potency [7]: inactive
Potency [8]: inactive
Potency [9]: inactive
Potency [10]: inactive
Potency [11]: inactive
Potency [12]: inactive
Potency [13]: inactive
Potency [14]: inactive
Potency [15]: inactive
Potency [16]: inactive
Potency [17]: inactive
Potency [18]: inactive
Potency [19]: inactive

O=C(O)COC(=O)Cc1ccccc1Nc1c(Cl)cccc1Cl
max response [1]: 5.48%
Potency [2]: inactive
Potency [3]: inactive
Potency [4]: inactive
Potency [5]: inactive
Potency [6]: inactive
Potency [7]: inactive
Potency [8]: inactive
Potency [9]: inactive
Potency [10]: inactive
Potency [11]: inactive
Potency [12]: inactive
Potency [13]: inactive
Potency [14]: inactive
Potency [15]: inactive
Potency [16]: inactive
Potency [17]: inactive
Potency [18]: inactive
Potency [19]: inactive
Potency [20]: inactive

CCCCCCCCCC(=O)OCC
max response [1]: -6.56%
Potency [2]: inactive
Potency [3]: inactive
Potency [4]: inactive
Potency [5]: inactive
Potency [6]: inactive
Potency [7]: inactive
Potency [8]: inactive
Potency [9]: inactive
Potency [10]: inactive
Potency [11]: inactive
Potency [12]: inactive
Potency [13]: inactive
Potency [14]: inactive
Potency [15]: inactive
Potency [16]: inactive
Potency [17]: inactive
Potency [19]: inactive

N[C@H]1C(O)O[C@H](CO)[C@H](O)[C@@H]1O (some centres undefined)
max response [1]: 9.12%
Potency [2]: inactive
Potency [3]: inactive
Potency [4]: inactive
Potency [5]: inactive
Potency [6]: inactive
Potency [7]: inactive
Potency [8]: inactive
Potency [9]: inactive
Potency [10]: inactive
Potency [11]: inactive
Potency [12]: inactive
Potency [13]: inactive
Potency [14]: inactive
Potency [15]: inactive
Potency [16]: inactive
Potency [17]: inactive
Potency [18]: inactive
Potency [19]: inactive
Potency [20]: inactive

O=C(Cl)c1ccc([N+](=O)[O-])cc1
max response [1]: 7.36%
Potency [2]: inactive
Potency [3]: inactive
Potency [4]: inactive
Potency [5]: inactive
Potency [6]: inactive
Potency [7]: inactive
Potency [8]: inactive
Potency [9]: inactive
Potency [10]: inactive
Potency [11]: inactive
Potency [12]: inactive
Potency [13]: inactive
Potency [14]: inactive
Potency [15]: inactive
Potency [16]: inactive
Potency [17]: inactive
Potency [18]: inactive
Potency [19]: inactive
Potency [20]: inactive
